# ± gives the standard deviation of the averaged measurements.
# B1: unnamed (peptide)
# chain: IKKRNKIRLPSGSPE
# B2: unnamed (peptide)
# chain: HPRFVSPRIPSRIVK
# B3: unnamed (peptide)
# chain: VSKLRSPNTPRRLRK
# Assays:
# Experiment in all cases: SPOT peptide array binding signal intensity (averaged, normalized) (arbitrary units (background-subtracted, floor 0; scale differs between SH3 domains)); higher = stronger binding of the SH3 domain to the peptide
# SpBzz1-D2 = target: SpBzz1-D2
# Procedure, shortened: (§1)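 GST-SH3 fusions from four yeast species, purified on glutathione Sepharose, were incubated at 10 μg/ml overnight at 4°C on membranes of synthetic 15-mer peptides in which cysteines were replaced with serines. Binding signal is the normalized, background-subtracted spot intensity averaged over replicates, in domain-specific arbitrary units.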
# SpCyk3 = target: SpCyk3
# Procedure, shortened: as §1
# SpHof1 = target: SpHof1
# Procedure, shortened: as §1
# SpHof1-2 = target: SpHof1-2
# Procedure, shortened: as §1
# SpHof1-3 = target: SpHof1-3
# Procedure, shortened: as §1
# SpHse1 = target: SpHse1
# Procedure, shortened: as §1
# SpLsb1 = target: SpLsb1
# Procedure, shortened: as §1
# SpLsb4 = target: SpLsb4
# Procedure, shortened: as §1
# SpMyo1 = target: SpMyo1
# Procedure, shortened: as §1
# SpNbp2 = target: SpNbp2
# Procedure, shortened: as §1
# SpPex13 = target: SpPex13
# Procedure, shortened: as §1
# SpRvs167 = target: SpRvs167
# Procedure, shortened: as §1
# SpSla1-D1-D2 = target: SpSla1-D1-D2
# Procedure, shortened: as §1
# SpSla1-D3 = target: SpSla1-D3
# Procedure, shortened: as §1
# AgAbp1 = target: AgAbp1
# Procedure, shortened: as §1
# AgBbc1 = target: AgBbc1
# Procedure, shortened: as §1
# AgBem1-D1 = target: AgBem1-D1
# Procedure, shortened: as §1
# AgBzz1-D1 = target: AgBzz1-D1
# Procedure, shortened: as §1
# AgBzz1-D2 = target: AgBzz1-D2
# Procedure, shortened: as §1
# AgCyk3 = target: AgCyk3
# Procedure, shortened: as §1
# AgFus1 = target: AgFus1
# Procedure, shortened: as §1
# AgHof1 = target: AgHof1
# Procedure, shortened: as §1
# AgHse1 = target: AgHse1
# Procedure, shortened: as §1
# AgLsb1 = target: AgLsb1
# Procedure, shortened: as §1
# AgLsb4 = target: AgLsb4
# Procedure, shortened: as §1
# AgMyo5 = target: AgMyo5
# Procedure, shortened: as §1
# AgNbp2 = target: AgNbp2
# Procedure, shortened: as §1
# AgRvs167 = target: AgRvs167
# Procedure, shortened: as §1
# AgSho1 = target: AgSho1
# Procedure, shortened: as §1
# AgSla1-D1-D2 = target: AgSla1-D1-D2
# Procedure, shortened: as §1
# AgSla1-D3 = target: AgSla1-D3
# Procedure, shortened: as §1
# CaAbp1-D1 = target: CaAbp1-D1
# Procedure, shortened: as §1
# CaAbp1-D2 = target: CaAbp1-D2
# Procedure, shortened: as §1
# CaBbc1 = target: CaBbc1
# Procedure, shortened: as §1
# CaBem1-D1 = target: CaBem1-D1
# Procedure, shortened: as §1
# CaBzz1-D1 = target: CaBzz1-D1
# Procedure, shortened: as §1
# CaBzz1-D2 = target: CaBzz1-D2
# Procedure, shortened: as §1
# CaCyk3 = target: CaCyk3
# Procedure, shortened: as §1
# CaFus1 = target: CaFus1
# Procedure, shortened: as §1
# CaHof1 = target: CaHof1
# Procedure, shortened: as §1
# CaHse1 = target: CaHse1
# Procedure, shortened: as §1
# CaLsb1 = target: CaLsb1
# Procedure, shortened: as §1
# CaLsb4 = target: CaLsb4
# Procedure, shortened: as §1
# CaMyo5 = target: CaMyo5
# Procedure, shortened: as §1
# CaNbp2 = target: CaNbp2
# Procedure, shortened: as §1
# CaRvs167 = target: CaRvs167
# Procedure, shortened: as §1
# CaRvs167-3 = target: CaRvs167-3
# Procedure, shortened: as §1
# CaSho1 = target: CaSho1
# Procedure, shortened: as §1
# CaSla1-D1-D2 = target: CaSla1-D1-D2
# Procedure, shortened: as §1
# CaSla1-D3 = target: CaSla1-D3
# Procedure, shortened: as §1
# ScAbp1 = target: ScAbp1
# Procedure, shortened: as §1
# ScBbc1 = target: ScBbc1
# Procedure, shortened: as §1
# ScBem1-D1 = target: ScBem1-D1
# Procedure, shortened: as §1
# ScBzz1-D1 = target: ScBzz1-D1
# Procedure, shortened: as §1
# ScBzz1-D2 = target: ScBzz1-D2
# Procedure, shortened: as §1
# ScCyk3 = target: ScCyk3
# Procedure, shortened: as §1
# ScFus1 = target: ScFus1
# Procedure, shortened: as §1
# ScHof1 = target: ScHof1
# Procedure, shortened: as §1
# ScHse1 = target: ScHse1
# Procedure, shortened: as §1
# ScLsb1 = target: ScLsb1
# Procedure, shortened: as §1
# ScLsb2 = target: ScLsb2
# Procedure, shortened: as §1
# ScLsb3 = target: ScLsb3
# Procedure, shortened: as §1
# ScLsb4 = target: ScLsb4
# Procedure, shortened: as §1
# ScMyo3 = target: ScMyo3
# Procedure, shortened: as §1
# ScMyo5 = target: ScMyo5
# Procedure, shortened: as §1
# ScNbp2 = target: ScNbp2
# Procedure, shortened: as §1
# ScPex13 = target: ScPex13
# Procedure, shortened: as §1
# ScRvs167 = target: ScRvs167
# Procedure, shortened: as §1
# ScSho1 = target: ScSho1
# Procedure, shortened: as §1
# ScSla1-D1-D2 = target: ScSla1-D1-D2
# Procedure, shortened: as §1
# ScSla1-D3 = target: ScSla1-D3
# Procedure, shortened: as §1
# SpAbp1-D1 = target: SpAbp1-D1
# Procedure, shortened: as §1
# SpBbc1 = target: SpBbc1
# Procedure, shortened: as §1
# SpBzz1-D1 = target: SpBzz1-D1
# Procedure, shortened: as §1
binder,measurement,setting,value
B1,SPOT peptide array binding signal intensity,SpBzz1-D2,2
same,SPOT peptide array binding signal intensity,SpCyk3,6.5
same,SPOT peptide array binding signal intensity,SpHof1,253
same,SPOT peptide array binding signal intensity,SpHof1-2,4.5
same,SPOT peptide array binding signal intensity,SpHof1-3,664
same,SPOT peptide array binding signal intensity,SpHse1,457
same,SPOT peptide array binding signal intensity,SpLsb1,6.5
same,SPOT peptide array binding signal intensity,SpLsb4,104
same,SPOT peptide array binding signal intensity,SpMyo1,4
same,SPOT peptide array binding signal intensity,SpNbp2,836
same,SPOT peptide array binding signal intensity,SpPex13,6
same,SPOT peptide array binding signal intensity,SpRvs167,8.5
same,SPOT peptide array binding signal intensity,SpSla1-D1-D2,1.5
same,SPOT peptide array binding signal intensity,SpSla1-D3,2
B2,SPOT peptide array binding signal intensity,AgAbp1,258
same,SPOT peptide array binding signal intensity,AgBbc1,502
same,SPOT peptide array binding signal intensity,AgBem1-D1,182
same,SPOT peptide array binding signal intensity,AgBzz1-D1,185
same,SPOT peptide array binding signal intensity,AgBzz1-D2,23.5
same,SPOT peptide array binding signal intensity,AgCyk3,1
same,SPOT peptide array binding signal intensity,AgFus1,239
same,SPOT peptide array binding signal intensity,AgHof1,116
same,SPOT peptide array binding signal intensity,AgHse1,176
same,SPOT peptide array binding signal intensity,AgLsb1,138
same,SPOT peptide array binding signal intensity,AgLsb4,28
same,SPOT peptide array binding signal intensity,AgMyo5,11
same,SPOT peptide array binding signal intensity,AgNbp2,390
same,SPOT peptide array binding signal intensity,AgRvs167,12.3
same,SPOT peptide array binding signal intensity,AgSho1,13
same,SPOT peptide array binding signal intensity,AgSla1-D1-D2,62.5
same,SPOT peptide array binding signal intensity,AgSla1-D3,32.5
same,SPOT peptide array binding signal intensity,CaAbp1-D1,322
same,SPOT peptide array binding signal intensity,CaAbp1-D2,83.5
same,SPOT peptide array binding signal intensity,CaBbc1,1520
same,SPOT peptide array binding signal intensity,CaBem1-D1,226
same,SPOT peptide array binding signal intensity,CaBzz1-D1,255
same,SPOT peptide array binding signal intensity,CaBzz1-D2,149
same,SPOT peptide array binding signal intensity,CaCyk3,17
same,SPOT peptide array binding signal intensity,CaFus1,373
same,SPOT peptide array binding signal intensity,CaHof1,2
same,SPOT peptide array binding signal intensity,CaHse1,25
same,SPOT peptide array binding signal intensity,CaLsb1,1
same,SPOT peptide array binding signal intensity,CaLsb4,933
same,SPOT peptide array binding signal intensity,CaMyo5,13.8
B3,SPOT peptide array binding signal intensity,AgAbp1,210 ± 71
same,SPOT peptide array binding signal intensity,AgBbc1,284 ± 140
same,SPOT peptide array binding signal intensity,AgBem1-D1,116 ± 54
same,SPOT peptide array binding signal intensity,AgBzz1-D1,65.5 ± 29
same,SPOT peptide array binding signal intensity,AgBzz1-D2,44.8 ± 5.3
same,SPOT peptide array binding signal intensity,AgCyk3,7 ± 0.71
same,SPOT peptide array binding signal intensity,AgFus1,192 ± 110
same,SPOT peptide array binding signal intensity,AgHof1,68 ± 14
same,SPOT peptide array binding signal intensity,AgHse1,352 ± 230
same,SPOT peptide array binding signal intensity,AgLsb1,3.38 ± 4.1
same,SPOT peptide array binding signal intensity,AgLsb4,48.8 ± 16
same,SPOT peptide array binding signal intensity,AgMyo5,2.75 ± 2.5
same,SPOT peptide array binding signal intensity,AgNbp2,84.2 ± 8.8
same,SPOT peptide array binding signal intensity,AgRvs167,9.83 ± 2.1
same,SPOT peptide array binding signal intensity,AgSho1,13 ± 2.8
same,SPOT peptide array binding signal intensity,AgSla1-D1-D2,334 ± 170
same,SPOT peptide array binding signal intensity,AgSla1-D3,8.88 ± 5.8
same,SPOT peptide array binding signal intensity,CaAbp1-D1,897 ± 89
same,SPOT peptide array binding signal intensity,CaAbp1-D2,576 ± 100
same,SPOT peptide array binding signal intensity,CaBbc1,863 ± 130
same,SPOT peptide array binding signal intensity,CaBem1-D1,64 ± 8.5
same,SPOT peptide array binding signal intensity,CaBzz1-D1,156 ± 7.4
same,SPOT peptide array binding signal intensity,CaBzz1-D2,146 ± 120
same,SPOT peptide array binding signal intensity,CaCyk3,47.2 ± 1.1
same,SPOT peptide array binding signal intensity,CaFus1,230 ± 22
same,SPOT peptide array binding signal intensity,CaHof1,0.5 ± 0.71
same,SPOT peptide array binding signal intensity,CaHse1,4.62 ± 3.4
same,SPOT peptide array binding signal intensity,CaLsb1,0.75 ± 0.35
same,SPOT peptide array binding signal intensity,CaLsb4,778 ± 490
same,SPOT peptide array binding signal intensity,CaMyo5,3.38 ± 0.18
same,SPOT peptide array binding signal intensity,CaNbp2,166 ± 86
same,SPOT peptide array binding signal intensity,CaRvs167,23.8 ± 10
same,SPOT peptide array binding signal intensity,CaRvs167-3,28.2 ± 2.5
same,SPOT peptide array binding signal intensity,CaSho1,131 ± 3.9
same,SPOT peptide array binding signal intensity,CaSla1-D1-D2,270 ± 140
same,SPOT peptide array binding signal intensity,CaSla1-D3,3.88 ± 0.53
same,SPOT peptide array binding signal intensity,ScAbp1,41 ± 23
same,SPOT peptide array binding signal intensity,ScBbc1,266 ± 81
same,SPOT peptide array binding signal intensity,ScBem1-D1,25.2 ± 17
same,SPOT peptide array binding signal intensity,ScBzz1-D1,23 ± 9.9
same,SPOT peptide array binding signal intensity,ScBzz1-D2,9.25 ± 3.9
same,SPOT peptide array binding signal intensity,ScCyk3,110 ± 25
same,SPOT peptide array binding signal intensity,ScFus1,143 ± 42
same,SPOT peptide array binding signal intensity,ScHof1,≤ 0
same,SPOT peptide array binding signal intensity,ScHse1,701 ± 130
same,SPOT peptide array binding signal intensity,ScLsb1,33.2 ± 7.8
same,SPOT peptide array binding signal intensity,ScLsb2,11.8 ± 1.1
same,SPOT peptide array binding signal intensity,ScLsb3,2420 ± 260
same,SPOT peptide array binding signal intensity,ScLsb4,70.5 ± 9.2
same,SPOT peptide array binding signal intensity,ScMyo3,2.62 ± 2.3
same,SPOT peptide array binding signal intensity,ScMyo5,2.88 ± 1.9
same,SPOT peptide array binding signal intensity,ScNbp2,275 ± 49
same,SPOT peptide array binding signal intensity,ScPex13,8.5 ± 12
same,SPOT peptide array binding signal intensity,ScRvs167,230.2 ± 2.2
same,SPOT peptide array binding signal intensity,ScSho1,258 ± 32
same,SPOT peptide array binding signal intensity,ScSla1-D1-D2,953 ± 160
same,SPOT peptide array binding signal intensity,ScSla1-D3,36.2 ± 41
same,SPOT peptide array binding signal intensity,SpAbp1-D1,384 ± 320
same,SPOT peptide array binding signal intensity,SpBbc1,5.75 ± 1.1
same,SPOT peptide array binding signal intensity,SpBzz1-D1,236 ± 150
same,SPOT peptide array binding signal intensity,SpBzz1-D2,≤ 0
same,SPOT peptide array binding signal intensity,SpCyk3,5.75 ± 4.6
same,SPOT peptide array binding signal intensity,SpHof1,183 ± 6
same,SPOT peptide array binding signal intensity,SpHof1-2,17 ± 8.5
same,SPOT peptide array binding signal intensity,SpHof1-3,319 ± 74
same,SPOT peptide array binding signal intensity,SpHse1,172 ± 74
same,SPOT peptide array binding signal intensity,SpLsb1,33.8 ± 4.6
same,SPOT peptide array binding signal intensity,SpLsb4,2990 ± 950
same,SPOT peptide array binding signal intensity,SpMyo1,3.25 ± 2.5
same,SPOT peptide array binding signal intensity,SpNbp2,109 ± 68
same,SPOT peptide array binding signal intensity,SpPex13,5.5 ± 2.1
same,SPOT peptide array binding signal intensity,SpRvs167,195 ± 91
same,SPOT peptide array binding signal intensity,SpSla1-D1-D2,10.2 ± 3.9
same,SPOT peptide array binding signal intensity,SpSla1-D3,2.5 ± 0.71
